Records with an inconclusive call do not appear. Values without a mark were called inactive. Active and inactive are the calls of the source. The call rests on the fitted dose curve; in most records, active means well fitted cell-killing curve with a large enough effect in the repeat runs; inconclusive means weak or mixed curves, or effect the other way; inactive means no such curve, though single readings can be large or run the other way.
Experiment: qHTS assay to identify small molecule antagonists of the peroxisome proliferator-activated receptor gamma (PPARg) signaling pathway - cell viability counter screen (AID 743194); further: nearly all actives have a fitted effect of over 55% in size
Details: PPARg-bla HEK293H viability, CellTiter-Glo luminescence, 17 h, co-treated with 50 nM rosiglitazone; series mostly up to 62.6 µM; activity change, negative = cytotoxicity: at the top concentration
Description: U.S. Tox21 Program National Center for Advancing Translational Sciences [NCATS] NIH Chemical Genomics Center [NCGC] U.S. Environmental Protection Agency [EPA] National Institutes of Environmental Health Sciences [NIEHS] National Toxicology Program [NTP] U.S. Food and Drug Administration [FDA] Tox21 Assay Overview: The peroxisome proliferator-activated receptors (PPARs) are lipid-activated transcription factors of the nuclear receptor superfamily with three distinct subtypes namely PPAR alpha, PPAR delta (also called PPAR beta) and PPAR gamma (PPARg). All these subtypes heterodimerize with Retinoid X receptor (RXR) and these heterodimers regulate transcription of various genes. PPAR-gamma receptor (glitazone receptor) is involved in the regulation of glucose and lipid metabolism. To identify the compounds that activate PPAR-gamma signaling, GeneBLAzer PPAR gamma UAS-bla HEK293H cell line (Invitrogen, Carlsbad, CA, USA) containing a beta-lactamase reporter gene under the control of an Upstream Activator Sequence (UAS) was used to screen the Tox21 compound library. The cytotoxicity of the Tox21 compound library against the PPARg-bla cell line was tested in parallel by measuring the cell viability using CellTiter-Glo assay in the same wells.
Tox21 Assay Protocol Summary: PPARg-bla cells were dispensed at 3000 cells/5uL/well in 1536-well black wall/clear bottom plates using a Multidrop Combi (Thermo Fisher Scientific, Waltham, MA) dispenser. After the assay plates were incubated at 37 C and 5% CO2 for 5 h, 23 nL of compounds dissolved in DMSO, positive controls or DMSO only was transferred to the assay plate by a Pintool station (Kalypsys, San Diego, CA), followed by addition of 1ul Rosiglitazone (50 nM, final concentration in the wells). The assay plates were incubated at 37 C for 17 h, and then 1 uL of LiveBLAzerTM B/G FRET substrate was added using a Bioraptr Flying Reagent Dispenser (FRD) workstation (Beckman Coulter, Indianapolis, IN, USA). The assay plates were incubated at room temperature for 1 h and fluorescence intensity was measured by an Envision plate reader (PerkinElmer, Shelton, CT). For cell viability readout that measures cytotoxicity, 4 ul/well of CellTiter-Glo reagent was added into the assay plates using a Flying Reagent Dispenser. After 30 min incubation at room temperature, the luminescence intensity in the plates was measured using a ViewLux plate reader (PerkinElmer).
On the % scale 0 is the no-effect control and ±100 the full control effect; potency means the concentration at half of the fitted maximal effect.

Row | Compound | activity change, negative = cytotoxicity | Potency
1 | CC1(C)CCC[C@]2(C)[C@H]3CCO[C@]3(C)CC[C@@H]12 | 16.8% | 
2 | CCC(C)n1ncn(-c2ccc(N3CCN(c4ccc(OC[C@H]5CO[C@](Cn6cncn6)(c6ccc(Cl)cc6Cl)O5)cc4)CC3)cc2)c1=O (stereo not given in full) | -11.8% | 
3 | CCc1cccc(CC)c1NC(=O)CN(CC(=O)O)CC(=O)O | 5.83% | 
4 | Cc1c(C)c2c(c(C)c1OC(=O)c1cccnc1)CC[C@@](C)(CCC[C@H](C)CCC[C@H](C)CCCC(C)C)O2 | -17.6% | 
5 | C#Cc1ccc(-c2ccccc2F)cc1 | 10.6% | 
6 | CCCCCCCCCCC[C@@H](C[C@@H]1OC(=O)[C@H]1CCCCCC)OC(=O)[C@H](CC(C)C)NC=O | -18.3% | 
7 | CC(C)CCCCCOC(=O)CCS | -22.4% | 
8 | CCCc1ccc(OCC(=O)N2CCN(C(=O)COc3ccc(CCC)cc3OC)CC2)c(OC)c1 | -15.1% | 
9 | C=CC(=O)Nc1cc2c(Nc3ccc(F)c(Cl)c3)ncnc2cc1OCCCN1CCOCC1 |  | 29.8 µM (active)
10 | CC(C)(C)c1ccc(C(O)CCCN2CCC(C(O)(c3ccccc3)c3ccccc3)CC2)cc1 (stereo not given) |  | 13.3 µM (active)
11 | COc1cc2nc(N3CCN(C(=O)c4ccco4)CC3)nc(N)c2cc1OC | -0.286% [at 29.1 µM] | 
12 | CC/C=C\CCCCCO | 9.21% | 
13 | CC(=O)OCC=C(C)C | 1.11% | 
14 | C=CC(C)(CCC=C(C)C)OC=O (stereo not given) | 2.81% | 
15 | CC[C@H](C)COC(=O)/C=C/c1ccc(N=Cc2ccc(OC)cc2)cc1 | -18% | 
16 | CC(C(=O)O)c1ccc2c(c1)[nH]c1ccc(Cl)cc12 (stereo not given) | -9.87% | 
17 | CCN(CCN)c1cccc(C)c1 | 6.25% | 
18 | CC(=O)Oc1cc2c(s1)CCN(C(C(=O)C1CC1)c1ccccc1F)C2 (stereo not given) | -8.27% | 
19 | CC(C)OC(=O)C(O)(CC(=O)O)CC(=O)O | 6.46% | 
20 | O=C(O)O | 0.913% [at 5.95 µM] | 

Row | Compound | activity change, negative = cytotoxicity | Potency
21 | C=Cc1ccccc1C=C | 4.67% [at 232 µM] | 
22 | CC(C)CCOC(=O)/C=C/c1ccccc1 | 9.71% [at 81.1 µM] | 
23 | CC(C)(C)NSc1nc2ccccc2s1 | 22.3% [at 81.1 µM] | 
24 | CCCCCC/C=C\CCCCCCCC(=O)O | -0.985% | 
25 | CCC(CC)(CC(=O)Nc1cccc(/C=C/c2nc(C3CCC3)cs2)c1)C(=O)O | -1.36% | 
26 | COc1cc(C)ccc1O | 1.79% | 
27 | O[C@@H]([C@H](O)[C@H](O)CBr)[C@H](O)CBr | -10.2% | 
28 | c1ccc(C(O[C@@H]2CCCN(CCc3ccc4c(c3)OCO4)C2)c2ccccc2)cc1 | -25.7% | 
29 | CCCCCCCCCCOC(=O)c1ccccc1C(=O)OCCCCCCCC | 13% | 
30 | Cc1cc(=O)oc2cc(O)cc(O)c12 | 23% [at 81.1 µM] | 
31 | O=S(=O)(O)c1ccc(N=Nc2c(O)ccc3ccccc23)cc1 | -25% | 
32 | NC(=O)c1cccc([N+](=O)[O-])c1 | 8.79% | 
33 | Cc1ccc(-c2ccccc2)cc1 | 2.86% | 
34 | O=C(O)c1cccc(C(F)(F)F)c1 | 20.4% | 
35 | Cc1ccc(N/N=c2\c(=O)cc/c(=N\Nc3ccc(S(=O)(=O)O)cc3)c2=O)c(C)c1 | -5.61% | 
36 | NC[C@H]1O[C@H](O[C@H]2[C@H](O[C@@H]3O[C@H](CO)[C@@H](O)[C@H]3O)C(O)[C@H](N)C[C@@H]2N)[C@H](N)[C@@H](O)[C@@H]1O (stereo not given in full) | 8.9% [at 13.2 µM] | 
37 | O=[N+]([O-])c1cccc(C(F)(F)F)c1 | 19.1% [at 81.1 µM] | 
38 | COC1=C(OC)C(=O)C(CCCCCCCCCCO)=C(C)C1=O | -18% | 
39 | O=C(O)Cc1ccc2c(c1)C(=O)c1ccccc1CO2 | -1.15% | 
40 | CC(N=C(NC#N)Nc1ccncc1)C(C)(C)C (stereo not given) | 12% | 

— PubChem BioAssay (Tox21)
